Assay [1] in a line: Quantitative High-Throughput drug screen in 47 multiple myeloma cell lines against the NCATS MIPE library collection: KMS12PE_JCRB cell viability assay (AID 1918972). Also: nearly all actives have a fitted effect of over 30% in size. Also: potency is read from the fitted curve at half-maximal effect. The method in brief: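 Viability readout: CellTiter-Glo luminescence following 5 min room-temperature incubation with reagent. Prior exposure: 48 h, 37C, humidified 5% CO2, 500 cells per well.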
Assay [2] can be described thus: Quantitative High-Throughput drug screen in 47 multiple myeloma cell lines against the NCATS MIPE library collection: MOLP8_DSMZ cell viability assay (AID 1918977). Also: nearly all actives have a fitted effect of over 45% in size. Also: potency is read from the fitted curve at half-maximal effect. The method in brief:
(§1)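 Cells were exposed to library compounds for 48 hours, after which ATP was measured by CellTiter-Glo. Signal was taken as median relative luminescence units.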

Assay [3] is described as follows: Quantitative High-Throughput drug screen in 47 multiple myeloma cell lines against the NCATS MIPE library collection: NCIH929_DSMZ cell viability assay (AID 1918978). Also: nearly all actives have a fitted effect of over 35% in size. Also: potency is read from the fitted curve at half-maximal effect. The method in brief: as §1
Assay [4] is described as follows: Quantitative High-Throughput drug screen in 47 multiple myeloma cell lines against the NCATS MIPE library collection: OCIMY1_PLB cell viability assay (AID 1918979). Also: nearly all actives have a fitted effect of over 35% in size. The method in brief: as §1
Assay [5] in a line: Quantitative High-Throughput drug screen in 47 multiple myeloma cell lines against the NCATS MIPE library collection: MM1S_ATCC cell viability assay (AID 1918980). Also: nearly all actives have a fitted effect of over 45% in size. Also: potency is read from the fitted curve at half-maximal effect. The method in brief: as §1
A short description of assay [6]: Quantitative High-Throughput drug screen in 47 multiple myeloma cell lines against the NCATS MIPE library collection: MM1R_ATCC cell viability assay (AID 1918981). Also: nearly all actives have a fitted effect of over 35% in size. Also: potency is read from the fitted curve at half-maximal effect. The method in brief: as §1
Assay [7] is described as follows: Quantitative High-Throughput drug screen in 47 multiple myeloma cell lines against the NCATS MIPE library collection: LP1_DSMZ cell viability assay (AID 1918982). Also: nearly all actives have a fitted effect of over 35% in size. Also: potency is read from the fitted curve at half-maximal effect. The method in brief: as §1
Assay [8] is described as follows: Quantitative High-Throughput drug screen in 47 multiple myeloma cell lines against the NCATS MIPE library collection: KMS28PE_JCRB cell viability assay (AID 1918983). Also: nearly all actives have a fitted effect of over 35% in size. Also: potency is read from the fitted curve at half-maximal effect. The method in brief: as §1
A short description of assay [9]: Quantitative High-Throughput drug screen in 47 multiple myeloma cell lines against the NCATS MIPE library collection: OCIMY5_PLB cell viability assay (AID 1918988). Also: nearly all actives have a fitted effect of over 65% in size. Also: potency is read from the fitted curve at half-maximal effect. The method in brief: as §1
A short description of assay [10]: Quantitative High-Throughput drug screen in 47 multiple myeloma cell lines against the NCATS MIPE library collection: SKMM1_PLB cell viability assay (AID 1919863). Also: nearly all actives have a fitted effect of over 35% in size. Conditions: SKMM1 myeloma viability, CellTiter-Glo ATP, 48 h; viability: active compounds read low. The method in brief:
as §1

A short description of assay [11]: Quantitative High-Throughput drug screen in 47 multiple myeloma cell lines against the NCATS MIPE library collection: KMS26_JCRB cell viability assay (AID 1918975). Also: nearly all actives have a fitted effect of over 45% in size. The method in brief: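 We plated 500 myeloma cells per well, pinned in MIPE 4.0 compounds, and incubated for 48 hours at 37C. ATP was then quantified with CellTiter-Glo, with DMSO and media-only wells defining 100% and 0%.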

Assay [12] can be described thus: Quantitative High-Throughput drug screen in 47 multiple myeloma cell lines against the NCATS MIPE library collection: L363_DSMZ cell viability assay (AID 1918984). Also: nearly all actives have a fitted effect of over 40% in size. Also: potency is read from the fitted curve at half-maximal effect. The method in brief:
as §1

The nature of assay [13]: Quantitative High-Throughput drug screen in 47 multiple myeloma cell lines against the NCATS MIPE library collection: OPM1_PLB cell viability assay (AID 1918989). Also: nearly all actives have a fitted effect of over 40% in size. Also: potency is read from the fitted curve at half-maximal effect. The method in brief: as §1
Assay [14] can be described thus: Quantitative High-Throughput drug screen in 47 multiple myeloma cell lines against the NCATS MIPE library collection: KMS20_JCRB cell viability assay (AID 1918973). Also: nearly all actives have a fitted effect of over 45% in size. Also: potency is read from the fitted curve at half-maximal effect. The method in brief:
(§2)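 Inhibition of cell viability is measured here. Each line was plated at 500 cells per well, treated with MIPE 4.0 drugs, kept 48 hours at 37C, then assayed for ATP content by CellTiter-Glo luminescence.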

A short description of assay [15]: Quantitative High-Throughput drug screen in 47 multiple myeloma cell lines against the NCATS MIPE library collection: KMS21BM_JCRB cell viability assay (AID 1918974). Also: potency is read from the fitted curve at half-maximal effect. To be noted: ATP luminescence, 48 h; viability: at 45.8 µM (top of the series) unless noted. The method in brief:
as §2

Assay [16] is described as follows: Quantitative High-Throughput drug screen in 47 multiple myeloma cell lines against the NCATS MIPE library collection: KMS34_JCRB cell viability assay (AID 1918985). Also: nearly all actives have a fitted effect of over 40% in size. The method in brief: as §1
The nature of assay [17]: Quantitative High-Throughput drug screen in 47 multiple myeloma cell lines against the NCATS MIPE library collection: OCIMY7_PLB cell viability assay (AID 1918987). Also: nearly all actives have a fitted effect of over 65% in size. Also: potency is read from the fitted curve at half-maximal effect. The method in brief:
as §1

Each structure is given as a SMILES string. Results filed as inconclusive are left out. A number with no mark means an inactive call. The source made the active and inactive calls. Calls follow the shape of the dose curve; as a rule, active = well fitted curve in the direction sought with a large enough effect; inconclusive = small, poorly fitted or top-dose-only effect, or another doubt; inactive = no such curve, though single readings can be large; an effect the other way counts as inactive or inconclusive.

With `CC(C(=O)O)c1cccc(C(=O)c2ccccc2)c1` (stereo not drawn), the Potency result in assay [1], in assay [2], in assay [4], in [7] and in [8] was “inactive” each time. For the same compound, the Potency was 13.2 µM (active) in assay [3], 2.96 µM (active) in assay [5], 23.5 µM (active) in assay [6] and 20.9 µM (active) in assay [9]. Moreover, the viability in assay [10] was 106%.
On to `CC(C)NCC(O)COc1ccc(CCOCC2CC2)cc1` (stereo not drawn), for which the Potency entry in [1], in [11], in [3], in [4], in assay [6] and in [7] was “inactive” each time. The Potency entry in [8], in assay [12], in assay [9] and in assay [13] was “inactive” throughout. In addition, the Potency in [5] was 16.6 µM (active).
For the compound `Nc1c2c(nc3ccccc13)CCCC2`, the Potency entry in assay [1], in [3], in assay [4], in assay [7] and in assay [13] was “inactive” in each case. In addition, the Potency in [5] is 11.8 µM (active); in assay [8] it was 14.8 µM (active); in assay [9], 23.5 µM (active).
For the compound `Cn1ccc2cc3c(cc21)CCN3C(=O)Nc1cccnc1`, in assay [1], the Potency is 20.9 µM (active). In addition, in assay [6], the Potency entry was “inactive”.
As for `O=C(c1ccc(OCCN2CCCCC2)cc1)c1c(-c2ccc(O)cc2)sc2cc(O)ccc12`, the Potency was 23.5 µM (active) in assay [1]; 16.6 µM (active) in assay [14]; 13.2 µM (active) in assay [15]; 23.5 µM (active) in assay [3]; 18.7 µM (active) in assay [9]; 5.9 µM (active) in assay [13]. Also, the Potency result in assay [4] was “inactive”.
For `CN1CCC(=C2c3ccccc3CC(=O)c3sccc32)CC1`, the Potency result in [1], in assay [14], in assay [15], in assay [2], in assay [4] and in assay [7] was “inactive” each time. Further, the Potency result in assay [8] was “inactive”. The Potency in [3] was 4.18 µM (active); in [5], 16.6 µM (active); in [12], 23.5 µM (active); in assay [9], 23.5 µM (active); in assay [13], 23.5 µM (active).
`CCc1cccc2c3c([nH]c12)C(CC)(CC(=O)O)OCC3` (stereo not drawn): the Potency entry in assay [1], in assay [3], in [4], in [5], in assay [7] and in assay [8] was “inactive” in each case. Besides, the Potency result in [12] and in [13] was “inactive” throughout.
As for `CC(COc1ccccc1)N(CCCl)Cc1ccccc1` (stereo not drawn), the Potency entry in [3], in [7] and in [16] was “inactive” in each case. Moreover, the Potency in assay [9] is 26.4 µM (active). For the same compound, in assay [10], the viability was 112%.
With `COc1ccc2c(c1)c(CC(=O)O)c(C)n2C(=O)c1ccc(Cl)cc1`, the Potency in [14] is 9.35 µM (active); in assay [3], 18.7 µM (active); in assay [5], 18.7 µM (active); in [12], 18.7 µM (active); in [17], 13.2 µM (active). Also, the Potency entry in assay [2], in assay [4], in [6], in [7], in assay [16] and in [13] was “inactive” each time.
Take `COc1cc2nc(N(C)CCCNC(=O)C3CCCO3)nc(N)c2cc1OC` (stereo not drawn): the Potency result in assay [1], in [14], in [3] and in assay [5] was “inactive” throughout.
On to `O=c1c(O)c(-c2ccc(O)c(O)c2)oc2cc(O)cc(O)c12`, for which the Potency result in assay [2] and in assay [8] was “inactive” throughout. Besides, the Potency in assay [3] was 7.43 µM (active); in assay [5], 26.4 µM (active); in assay [17], 11.8 µM (active); in [13], 20.9 µM (active).
Regarding `O=C(C1CCCCC1)N1CC(=O)N2CCc3ccccc3C2C1` (stereo not drawn), the Potency result in assay [1], in assay [14], in [2], in assay [4], in assay [6] and in assay [7] was “inactive” each time. For the same compound, the Potency result in assay [8], in assay [12], in assay [16], in assay [9] and in assay [13] was “inactive” throughout.
With `COc1cc2nc(N3CCN(C(=O)c4ccco4)CC3)nc(N)c2cc1OC`, the Potency in assay [1] was 7.43 µM (active); in assay [14], 8.33 µM (active); in [2], 20.9 µM (active); in [3], 8.33 µM (active); in assay [5] it was 20.9 µM (active); in assay [6], 26.4 µM (active). For the same compound, the Potency in assay [8] is 26.4 µM (active); in [12] it was 7.43 µM (active); in assay [13], 8.33 µM (active).
Consider `O=c1[nH]cc(F)c(=O)[nH]1`, for which the Potency in assay [1] was 4.69 µM (active); in [5], 14.8 µM (active); in [6], 10.5 µM (active); in assay [7], 14.8 µM (active). In addition, the Potency result in [8] and in [9] was “inactive” each time.
For the compound `Cc1ccc(-c2cc(C(F)(F)F)nn2-c2ccc(S(N)(=O)=O)cc2)cc1`, the Potency in assay [1] is 4.18 µM (active); in [5], 20.9 µM (active); in [6], 8.33 µM (active); in assay [9] it was 20.9 µM (active). Besides, the Potency entry in assay [4] and in assay [12] was “inactive” in each case.
Consider `O=C1N(c2ccccc2)c2ccccc2C1(Cc1ccncc1)Cc1ccncc1`, for which the Potency entry in assay [1], in assay [3], in assay [4], in assay [7], in assay [8] and in assay [13] was “inactive” in each case. In addition, the Potency was 0.001 µM (active) in [14], 26.4 µM (active) in assay [6] and 37.2 µM (active) in [9].
Take `CN(CCOc1ccc(NS(C)(=O)=O)cc1)CCc1ccc(NS(C)(=O)=O)cc1`: the Potency entry in assay [1], in [11], in assay [2], in [3], in assay [4] and in [6] was “inactive” in each case. The Potency result in [7], in assay [8], in [12], in assay [17] and in assay [13] was “inactive” throughout.
For `Cc1cc(C(C)(C)C)cc(C)c1CC1=NCCN1`, the Potency result in assay [1], in assay [14], in [2], in assay [3], in [6] and in [8] was “inactive” in each case. Further, the Potency entry in [13] was “inactive”. Besides, the viability in assay [10] was 116%.
Turning to `CCN1CCCC1CNC(=O)c1cc(S(=O)(=O)CC)c(N)cc1OC` (stereo not drawn), the Potency entry in [1], in assay [14], in [11], in assay [2], in assay [6] and in assay [7] was “inactive” throughout. The Potency result in [8], in [9] and in assay [13] was “inactive” each time.

Source of the values: PubChem BioAssay (NCATS).
